Hits are enriched below; roughly 4% of the tested compounds scored in any of these assays.
HIF-2a block: blocks HIF-2a reporter activity | 786-0 RCC cells HIF-2a reporter, luciferase luminescence, overnight | inhibition, % at 18.8 µM | 360,000 tested, 0.72% active | AID 624352;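 active means inhibition of the luminescence signal of 40% or more relative to plate controls, in a single-dose primary screen at 18.75 µM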
TROY signal inh: blocks TROY-dependent signaling in reporter cells; inhibition, % at 10 µM; 360,000 tested, 0.98% active; Q293 LMP1-TROYcd NF-kB luciferase reporter, 4 h;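 active means compounds whose plate-normalised and pattern-corrected inhibition of the luciferase reporter signal at the single screening dose is 50% or more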
TWEAK-Fn14 inh: inhibitors of TWEAK-Fn14 interaction signaling | TWEAK-stimulated Fn14 reporter cells, luciferase luminescence, 8 h | inhibition, % at 10 µM | 360,000 tested, 2% active; in the data active means inhibition above about 50%
LMP1 NFkB inh: inhibitors of Epstein-Barr LMP1-induced NF-kappaB reporter. inhibition, % at 12.5 µM. LMP1-induced NF-kappaB luciferase reporter cells, luminescence. 350,000 tested, 0.69% active; in the data active means inhibition above about 41%;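 further: 0% = neutral control wells and 100% = reference inhibitor control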
Peg3 promoter: reduces Peg3 promoter-driven luciferase expression in HeLa; 360,000 tested, 1.7% active; AID 588405; inhibition, % at 20 µM; HeLa PEG-Prom luciferase reporter, luminescence, overnight;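 active means inhibition of at least 50% at 20 µM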
TRPM1 prom inh: inhibitors of MITF-driven TRPM1 promoter in melanoma cells; SK-MEL-5 TRPM1 promoter luciferase, 24 h; inhibition, % at 12.5 µM; 330,000 tested, 0.83% active;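 active means mean inhibition across replicates of 60% or more, whatever share of single replicates reaches that level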
Active calls of the source: *; / = not tested or not shown.

SMILES | HIF-2a block | TROY signal inh | TWEAK-Fn14 inh | LMP1 NFkB inh | Peg3 promoter | TRPM1 prom inh
CCOc1ccccc1C1C(C(=O)Nc2ccccc2OC)=C(C)Nc2nnnn21 (stereo not drawn) | 19 | 5 | -12 | -2 | 8 | 1
COC(=O)CSc1ccccc1C(=O)OC | 0 | -13 | -1 | -7 | -1 | 11
O=C(c1cccs1)c1ccccc1Cc1cccs1 | -27 | -24 | 92* | 0 | 0 | -13
CC(C)CNc1ncnc2c1ncn2[C@H]1CN(Cc2ccc(C(=O)O)cc2)C[C@@H](CO)O1 | 9 | -10 | 4 | / | 8 | /
CCOc1ccc(S(=O)(=O)N2CCN(CN3C(=O)CC4(CCCC4)C3=O)CC2)cc1 | 1 | 7 | 3 | 3 | 18 | -6
CC(=O)c1c(N2CCOCC2)[nH]c(-c2ccccc2)nc1=S | 24 | 67* | 15 | -2 | 19 | -2
CC(=O)OCCN(CCCn1c(-c2ccncc2)nc2ccccc21)c1nc(CN2CCCCC2)cs1 | 15 | -8 | -1 | -3 | -10 | -1
COc1ccc2[nH]c(C)c(C(=O)CN3CC(C)OC(C)C3)c2c1 (stereo not drawn) | 21 | 4 | 8 | -4 | 25 | -9
CCOC(=O)c1sc(NC(=S)NC(=O)c2ccccc2)nc1C | -270 | -25 | -21 | -32 | -181 | -20
CSc1ncccc1C(=O)OCC(=O)Nc1ccc(C)c(S(=O)(=O)N2CCOCC2)c1 | 11 | 3 | -7 | 0 | -1 | -4
Cc1nc(=S)c2c([nH]1)-c1ccccc1CC21CCCCC1 | 11 | -5 | 75* | 20 | 8 | 42
O=C1C(Cl)=C(N2CCCCC2)C(=O)C(Cl)=C1c1cnc(N2CCCCC2)s1 | 45* | 34 | 51* | 18 | 58* | 101*
N#Cc1c(F)cccc1N1CCOCC1 | 13 | / | 87* | 2 | -9 | 10
COc1cc(/C=C2/C(=O)CNC2=O)ccc1O | 19 | 6 | 9 | 8 | 10 | 1
Cc1cccc2cc(CN(Cc3ccccc3)C(=S)NCCCN(C)C)c(=O)[nH]c12 | 11 | -5 | -5 | -33 | 18 | -22
N#C/C(=C(/O)COC(=O)CCC1CCCCC1)c1nc2ccccc2[nH]1 | -4 | -10 | 89* | -7 | 48 | 3
O=S(=O)(Nc1nc2ccccc2nc1Nc1ccc(N2CCOCC2)cc1)c1cc(Cl)ccc1Cl | -83 | 61* | 80* | 9 | 19 | -6
N#CC(C#N)=NNc1ccc([N+](=O)[O-])cc1 | -8 | 56* | 21 | 16 | -41 | -2
O=C(O)c1cc2ccccc2c2cc(Br)ccc12 | 19 | -1 | 16 | -1 | 2 | -8
O=C(CSc1nc2ccccc2c(=O)n1-c1ccccc1Cl)NCC1CCCO1 (stereo not drawn) | -10 | -5 | 5 | -2 | -4 | /
CC1(c2ccc([N+](=O)[O-])cc2)Nc2ccccc2S1 (stereo not drawn) | -240 | 8 | 15 | -18 | -132 | -33
Cc1cc(NC(=O)c2ccccc2NS(=O)(=O)c2c(C)c(C)cc(C)c2C)no1 | 20 | 53* | 38 | 16 | 41 | 11
O=C(Nc1ccc2c(c1)OCCO2)NC1(C(F)(F)F)Oc2ccccc2O1 | 15 | 28 | 89* | 5 | -148 | /
N=c1c2c(n(Cc3ccc(Cl)cc3)c3c1CCC3)CCC2 | 6 | 24 | 42 | 15 | 26 | 64*
Cc1cc(-n2c(SCC(=O)NCc3cccs3)nc3n[nH]c(C)c3c2=N)ccc1Cl | 1 | 7 | 13 | 4 | 20 | 11
SMILES | HIF-2a block | TROY signal inh | TWEAK-Fn14 inh | LMP1 NFkB inh | Peg3 promoter | TRPM1 prom inh
COc1ccc2oc(C(=O)OCC(=O)NCCc3ccccc3)c(C)c2c1 | -11 | -2 | -7 | -5 | 9 | -5
O=C(CSc1cccc2cccnc12)N1CCCC1 | 3 | -24 | 67* | -2 | 36 | 32
O=C(c1cc(C2CCCCN2S(=O)(=O)c2ccc(F)cc2F)on1)N1CCOCC1 (stereo not drawn) | 11 | 4 | -8 | / | 9 | /
CC(C)N(C(=O)[C@H]1C[C@H](CC(=O)NCCCN(C)C)C(=O)N2CCc3c([nH]c4cc(-c5ccco5)ccc34)[C@]12C)C(C)C | -30 | -1 | 15 | -5 | 91* | 73*
Cc1cc(C)n(C2CCCCC2OC(=O)c2ccccc2F)n1 (stereo not drawn) | 16 | -4 | -8 | 42* | 20 | 10
Cc1c(CCCl)c(Cl)n2c(nc3ccccc32)c1C#N | 84* | 27 | 109* | 66* | 101* | 97*
O=c1c2ccccc2sc2c(CO)ccc(NCCN3CCCCC3)c12 | 55* | -13 | -37 | -12 | 88* | 15
C=CC[C@@H](CC(=O)N(CCO)Cc1ccccc1)C(=O)NC[C@H](OC(=O)[C@@H](CC=C)Cc1ccc(F)cc1)c1ccccc1 | -12 | 42 | 52* | 14 | 71* | 9
Cc1cc(C(=O)N/N=C/c2ccc(C)s2)n[nH]1 | -98 | -32 | 4 | -15 | -126 | -29
N#Cc1cnc2nc(SCc3ccccc3)nn2c1 | -209 | -29 | -19 | -16 | -209 | -59
CN=C1S/C(=C\c2ccc(O)c(Br)c2)C(=O)N1C | -100 | -5 | 42 | 45* | -9 | 3
CCOc1ccc(NC2=C(OC)C(=O)c3ccccc3C2=O)cc1 | -144 | -57 | -22 | -5 | -110 | 31
COc1ccc(CCNCc2ccc(-c3ccccc3)cc2)cc1OC | 9 | -12 | -32 | 5 | 87* | -1
COc1cc(F)c(C(=O)NC(C)(C)CO)cc1OC | -7 | -3 | -1 | 36 | -26 | -11
O=C(C#Cc1cccc([N+](=O)[O-])c1)c1ccccc1 | 26 | 63* | 66* | 46* | 107* | 82*
COc1cc(OC)c(C(=O)C=Cc2ccc(OC)c(OC)c2)c(OC)c1 | 37 | 8 | -6 | 5 | 16 | 21
COc1cc(CNc2ccc(O)cc2)cc(Br)c1OCc1ccccc1 | -11 | -7 | 15 | -17 | -11 | -2
CCN(CC)C(=O)OCCc1cc2ccccc2c(=O)o1 | -11 | -6 | -19 | -4 | -12 | -12
COc1ccc(OC)c(CCNC(=O)CCn2nc(C)c3c(C)n(-c4ccccc4)nc3c2=O)c1 | 16 | -3 | -16 | 55* | 4 | 13
Cc1ncoc1C(=O)Nc1ncc([N+](=O)[O-])s1 | -92 | 1 | 50* | 23 | -93 | -7
CCc1cc2c(-c3ccccc3)cc(=O)oc2cc1OC(C)C(=O)O (stereo not drawn) | 13 | 23 | -13 | -1 | -2 | /
COC(=O)CCSc1cc(NCCOC(C)=O)c([N+](=O)[O-])c2nonc12 | 13 | 21 | 20 | 14 | 10 | -2
